NOMO-1 viab = STK33 inhibitor candidate reducing NOMO-1 cell viability; NOMO-1 AML viability, CellTiter-Glo luminescence, 72 h; inhibition, % (no concentration beside the values); 7.5% of 37,000 active; AID 2330; in the data active = inhibition above about 80%; inconclusive = no clear call, values can overlap the other calls
STK33 kin inh = inhibitors of human STK33 kinase; Q9BYT3; ADP-Glo luminescence, MBP substrate; inhibition, % at 12.5 µM; 0.44% of 27,000 active; in the data active = inhibition above about 20%; inconclusive = no clear call, values can overlap the other calls
Target sequence (Q9BYT3 whole entry, looked up): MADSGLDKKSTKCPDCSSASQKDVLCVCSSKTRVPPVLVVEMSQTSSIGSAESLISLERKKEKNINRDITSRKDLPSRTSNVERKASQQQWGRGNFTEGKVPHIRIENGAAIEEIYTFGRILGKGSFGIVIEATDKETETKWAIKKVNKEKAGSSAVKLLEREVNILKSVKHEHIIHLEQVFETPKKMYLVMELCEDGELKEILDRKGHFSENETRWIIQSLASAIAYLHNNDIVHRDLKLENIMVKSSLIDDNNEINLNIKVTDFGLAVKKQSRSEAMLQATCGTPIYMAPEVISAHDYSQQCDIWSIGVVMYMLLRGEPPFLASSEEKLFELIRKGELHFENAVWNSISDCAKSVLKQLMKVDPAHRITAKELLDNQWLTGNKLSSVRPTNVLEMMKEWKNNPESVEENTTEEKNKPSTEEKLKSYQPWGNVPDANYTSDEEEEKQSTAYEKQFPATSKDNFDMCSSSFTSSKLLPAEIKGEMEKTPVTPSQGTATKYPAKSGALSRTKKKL
PD-1 reversal = reversal of PD-1 mediated T-cell inhibition. primary human CD4 T cells, PD-L1 beads, CellTiter-Glo 96 h. 29,000 tested, under 10 active. AID 2316. activation, % (test concentration not listed); call rule not given here
Hits are given with their value; . = inactive; ? = inconclusive; / = no result given. Shown is part of a subset that was picked to be rich in hits.

SMILES | NOMO-1 viab | STK33 kin inh | PD-1 reversal
COC(=O)c1c(NC(=S)Nc2nc(C)cc(C)n2)sc2c1CCC2 | . | . | /
COc1ccc(NC(=O)Nc2cccc3c2O[C@@H](CN(C)Cc2ccc4c(c2)OCO4)[C@H](C)CN([C@@H](C)CO)C3=O)cc1 | 115 | / | .
COc1cc2c(c(OC)c1OC)-c1cc3c(cc1C[C@H]1C(=O)OC[C@@H]1C2)OCO3 | 106 | . | .
CCc1ccc(C2C(C#N)=C(C)NC3=C2C(=O)CC(C)(C)C3)cc1 (stereo not given) | 86 | / | .
COc1ccc(CC(=O)Nc2cccc(-c3nnc(-c4ccc(C)cc4)o3)c2)cc1OC | 122 | . | .
C[C@@H]1CN([C@H](C)CO)C(=O)c2cccc(NC(=O)C3CCOCC3)c2O[C@@H]1CN(C)Cc1ccc(C(=O)Nc2ccccc2N)cc1 | 107 | / | .
COc1cccc(NC(=O)CSc2nnc(-c3ccc(Cl)cc3)n2-c2ccc(F)cc2)c1 | . | . | .
O=C1CC2(CCCC2)C(=O)N1c1cc(C(F)(F)F)cc(C(F)(F)F)c1 | . | / | .
O=C(COc1ccc(C(=O)Nc2cc(Cl)ccc2Cl)cc1)Nc1cccc2ccccc12 | . | . | .
CC1CC(=O)c2c(ccc3c2C(=O)c2cccc(O)c2C3O)C1 (stereo not given) | 117.5 | . | .
CC(O)(C(=O)Nc1ccc(S(=O)(=O)c2ccccc2)cc1)C(F)(F)F (stereo not given) | . | . | /
COc1cc(-c2c(C#N)c(SCC#N)nc(N)c2C(=O)OC(C)C)cc(OC)c1OC | . | / | .
C[C@H]1CN([C@@H](C)CO)C(=O)Cc2cc(NC(=O)Nc3ccc4c(c3)OCO4)ccc2O[C@H]1CN(C)Cc1ccc(C(F)(F)F)cc1 | . | . | /
C[C@H](CO)N1C[C@H](C)[C@H](CN(C)Cc2ccc(C(=O)Nc3ccccc3N)cc2)Oc2ccc(NC(=O)Nc3ccc(C(F)(F)F)cc3)cc2CC1=O | 139.8 | / | .
C[C@@H]1CN([C@H](C)CO)C(=O)Cc2cc(NC(=O)Nc3ccc(C(F)(F)F)cc3)ccc2O[C@@H]1CN(C)C | . | . | .
Cc1c(NC(=O)CN(c2cc(Cl)c(Cl)cc2Cl)S(C)(=O)=O)cccc1[N+](=O)[O-] | . | . | .
C[C@@H]1CN([C@@H](C)CO)C(=O)c2cccc(NC(=O)Nc3ccc(F)cc3)c2O[C@H]1CN(C)Cc1ccc(C(=O)O)cc1 | . | / | /
COc1ccc(NC(=O)Nc2cccc3c2O[C@@H](CN(C)Cc2ccc(C(=O)O)cc2)[C@@H](C)CN([C@H](C)CO)C3=O)cc1 | . | / | .
COc1ccc2c(=O)cc(-c3ccccc3OC)oc2c1 | . | . | /
C[C@@H]1CCCCO[C@H](CN(C)C(=O)Nc2ccc(C(F)(F)F)cc2)[C@@H](C)CN([C@H](C)CO)C(=O)c2cc(NS(=O)(=O)c3ccccc3)ccc2O1 | . | . | /
O=[N+]([O-])c1cccc(-c2nn(-c3ccccc3)cc2CNCc2ccccc2)c1 | 93 | . | .
COc1ccc(NC(=O)Nc2cccc3c2O[C@@H](CN(C)Cc2ccc(C(=O)Nc4ccccc4N)cc2)[C@H](C)CN([C@H](C)CO)C3=O)cc1 | 125 | / | .
COc1ccc(C(C)C(=O)c2ccc(O)cc2O)cc1O (stereo not given) | . | . | .
COc1ccc(C(C)=O)cc1CSc1nnc(-c2cccc(Br)c2)n1-c1ccccc1 | . | . | /
COc1ccc([Si](C)(C)[C@H]2[C@H](CCO)O[C@@]3(C(=O)N(Cc4ccc(NC(=O)[C@H](C)O)cc4)c4ccccc43)[C@@H]2C)cc1 | / | . | /
SMILES | NOMO-1 viab | STK33 kin inh | PD-1 reversal
C[C@@H]1CN([C@@H](C)CO)C(=O)Cc2cc(NC(=O)Cc3ccccc3)ccc2O[C@@H]1CN(C)Cc1ccc(C(=O)Nc2ccccc2N)cc1 | 96 | / | .
C[C@H](CO)N1C[C@H](C)[C@H](CN(C)Cc2ccc3c(c2)OCO3)Oc2c(NC(=O)Nc3ccccc3)cccc2C1=O | . | / | .
CC(C)(C)C(=O)Nc1c(Cl)sc2nccc(=O)n12 | . | / | .
C[C@@H]1CN([C@H](C)CO)C(=O)Cc2cc(NS(=O)(=O)c3cccs3)ccc2O[C@H]1CN(C)Cc1ccccc1 | . | . | /
COc1c(Cl)cc(C(=O)Nc2ccc(S(=O)(=O)Nc3cc(C)nc(C)n3)cc2)cc1Cl | . | . | .
C[C@H](CO)N1C[C@H](C)[C@H](CN(C)Cc2ccc(C(F)(F)F)cc2)Oc2c(NC(=O)C3CCCCC3)cccc2C1=O | . | / | /
Cc1nc(SCC(=O)c2cccs2)c2c3c(sc2n1)CCCC3 | . | . | .
C[C@H](CO)N1C[C@H](C)[C@H](CN(C)Cc2ccc(C(F)(F)F)cc2)Oc2ccc(NC(=O)Nc3ccc(C(F)(F)F)cc3)cc2C1=O | . | . | .
COc1ccc(S(=O)(=O)Nc2ccc3c(c2)CC(=O)N([C@H](C)CO)C[C@H](C)[C@H](CN(C)Cc2ccc(C(=O)Nc4ccccc4N)cc2)O3)cc1 | 139.7 | / | .
COc1cc(/C=C/C(=O)O[C@@H]2C[C@@](O)(C(=O)O)C[C@@H](O)[C@@H]2O)ccc1O | . | . | .
COC(=O)Cc1c(CCC(=O)O)oc2cc(C)cc(O)c2c1=O | / | . | /
C[C@H]1CN([C@@H](C)CO)C(=O)c2cccc(NS(C)(=O)=O)c2O[C@H]1CN(C)Cc1ccc(C(=O)Nc2ccccc2N)cc1 | . | / | .

Compound activity (PubChem BioAssay)
